In the library only some 2.9% were active in any assay of this set; here they are far more common.
PLCb3 inh – inhibitors of human phospholipase C beta3. Purified PLC-beta3, fluorogenic substrate, fluorescence. inhibition, % at 12.2 µM. 370,000 tested, 0.18% active; in the data active means inhibition above about 11%
KLK7 zymogen act – activates the human kallikrein-7 zymogen; P49862; purified proKLK7, EDANS-DABCYL substrate fluorescence; 100% is mature enzyme control, 0% vehicle; activation, % at 7 µM; 370,000 tested, 0.9% active;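 active means activation above the mean of all tested compounds plus 3 SD, computed per campaign excluding outliers beyond control limits, cut at about 13% in these data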
ADAM10 inh – ADAM10 inhibition, QFRET primary screen | recombinant ADAM10, EDANS/DABCYL FRET peptide cleavage, 3 h | inhibition, % at 7 µM | 370,000 tested, 0.62% active | AID 720582;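 active means inhibition above a per-campaign cutoff equal to the mean of compounds falling between control-based bounds plus 3 SD, cut at about 20% in these data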
ADAM17 inh – ADAM17 inhibition, QFRET primary screen; P78536; recombinant ADAM17, EDANS/DABCYL FRET peptide cleavage; inhibition, % at 6.95 µM; 370,000 tested, 0.83% active;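 active means inhibition above the mean of compounds lying between control limits plus 3 SD, set per campaign, cut at about 8.5% in these data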
Target sequence (P78536 215-824 limits assumed): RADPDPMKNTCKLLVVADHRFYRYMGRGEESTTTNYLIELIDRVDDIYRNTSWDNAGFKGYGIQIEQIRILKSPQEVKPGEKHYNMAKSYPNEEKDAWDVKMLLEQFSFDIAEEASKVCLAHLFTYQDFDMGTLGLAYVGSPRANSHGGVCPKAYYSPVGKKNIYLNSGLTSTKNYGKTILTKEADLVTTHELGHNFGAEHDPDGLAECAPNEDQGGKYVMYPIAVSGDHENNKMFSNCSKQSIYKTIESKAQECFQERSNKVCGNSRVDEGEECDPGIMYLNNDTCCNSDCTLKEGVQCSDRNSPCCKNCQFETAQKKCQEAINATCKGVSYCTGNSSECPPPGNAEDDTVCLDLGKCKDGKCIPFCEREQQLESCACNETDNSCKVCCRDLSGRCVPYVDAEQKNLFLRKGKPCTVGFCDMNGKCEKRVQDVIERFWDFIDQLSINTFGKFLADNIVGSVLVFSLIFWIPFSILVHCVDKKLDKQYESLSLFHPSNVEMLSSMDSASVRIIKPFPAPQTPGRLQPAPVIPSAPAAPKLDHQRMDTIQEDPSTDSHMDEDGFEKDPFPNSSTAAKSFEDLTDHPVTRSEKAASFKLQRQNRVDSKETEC
PLC-gamma1 inh – PLC-gamma1 (human) inhibition, primary screen; inhibition, % at 12.2 µM; P19174; AID 720700; purified PLC-gamma1, fluorogenic substrate, fluorescence; 370,000 tested, 0.84% active; in the data active means inhibition above about 9.5%
proKLK7 act conf – proKLK7 activation, confirmation. shares compounds with KLK7 zymogen act. purified proKLK7, EDANS-DABCYL substrate fluorescence; scaled: vehicle 0, mature enzyme 100. activation, % at 7 µM. 3,200 tested, 68% active;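 active means activation, as change over the incubation, above the mean of all tested compounds plus 3 SD, cut at about 13% in these data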
EDANS-DABCYL int – optically interferes with EDANS-DABCYL signal, flagging KLK7 hits | shares compounds with KLK7 zymogen act | EDANS-DABCYL substrate fluorescence interference, no enzyme, 4 h; solvent 0%, active enzyme control 100% | activation, % at 7 µM | 3,200 tested, 80% active;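 active means activation above the all-compound mean plus 3 SD, ignoring values outside control-based bounds, cut at about 4.8% in these data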;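 further: value is the 4 h activation minus the activation read at time zero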
EDANS interf – counter-screen for kallikrein-7 activators: EDANS-DABCYL interference, dose response | EDANS-DABCYL peptide fluorescence interference, no enzyme | 250 tested, 20% active | shares compounds with KLK7 zymogen act | EC50, µM;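 active means compounds that raise the fluorescence signal in this interference counterscreen, with EC50 at or below 10 µM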;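 further: intact quenched peptide substrate alone read at 355 nm excitation and 520 nm emission; signal is fluorescence gain from T0 to T4 after four hours at room temperature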
Hits are given with their value.

How did C#CC1c2ccccc2CCN1CC=C (stereo not drawn) do in these assays?
PLCb3 inh: inactive; KLK7 zymogen act: inactive; ADAM10 inh: inactive; ADAM17 inh: inactive; PLC-gamma1 inh: inactive

What do the screens show for `Cc1nn2cc(-c3ccccc3)nc2[nH]c1=O`?
PLCb3 inh: inactive; KLK7 zymogen act: 49; ADAM10 inh: inactive; ADAM17 inh: inactive; PLC-gamma1 inh: inactive; proKLK7 act conf: 74; EDANS-DABCYL int: 80

Results for CC(OC(=O)c1ccccc1NCCO)C(=O)NCC(=O)Nc1ccc(F)c(F)c1F (stereo not drawn) ?
PLCb3 inh: inactive; KLK7 zymogen act: 25; ADAM10 inh: inactive; ADAM17 inh: inactive; PLC-gamma1 inh: inactive; proKLK7 act conf: 83; EDANS-DABCYL int: 74

How did Cc1cccc(NC(=O)CN(C)S(=O)(=O)c2ccc(Cl)cc2)n1 do in these assays?
PLCb3 inh: inactive; KLK7 zymogen act: inactive; ADAM10 inh: inactive; ADAM17 inh: inactive; PLC-gamma1 inh: inactive

What do the screens show for `CC(C)c1ccc2[nH]c3c(c2c1)CCCC3=O`?
PLCb3 inh: inactive; KLK7 zymogen act: 14; ADAM10 inh: inactive; ADAM17 inh: inactive; PLC-gamma1 inh: inactive; proKLK7 act conf: inactive; EDANS-DABCYL int: inactive

What do the screens show for `Fc1cccc(CNc2ncnc3cc(Cl)ccc23)c1F`?
PLCb3 inh: inactive; KLK7 zymogen act: inactive; ADAM10 inh: inactive; ADAM17 inh: inactive; PLC-gamma1 inh: inactive

How did CN1C(=O)c2ccccc2N(C)C1c1ccc2c(c1)OCO2 (stereo not drawn) do in these assays?
PLCb3 inh: inactive; KLK7 zymogen act: 18.6; ADAM10 inh: inactive; ADAM17 inh: inactive; PLC-gamma1 inh: inactive; proKLK7 act conf: 22.0; EDANS-DABCYL int: 17.6; EDANS interf: inactive

How did COc1ccc(-c2coc3c(CN4CCOCC4)c(O)ccc3c2=O)cc1 do in these assays?
PLCb3 inh: inactive; KLK7 zymogen act: 52.4; ADAM10 inh: inactive; ADAM17 inh: inactive; PLC-gamma1 inh: inactive; proKLK7 act conf: 49.7; EDANS-DABCYL int: 55.8

How did COc1ccc(NC(=O)Cn2nnc(-c3ccccc3N)n2)cc1OC do in these assays?
PLCb3 inh: inactive; KLK7 zymogen act: inactive; ADAM10 inh: inactive; ADAM17 inh: inactive; PLC-gamma1 inh: inactive

What do the screens show for `COc1ccc2ccccc2c1/C=N/NC(=O)c1nnn(-c2nonc2N)c1C(C)C`?
PLCb3 inh: inactive; KLK7 zymogen act: 40; ADAM10 inh: inactive; ADAM17 inh: inactive; PLC-gamma1 inh: inactive; proKLK7 act conf: inactive; EDANS-DABCYL int: inactive

Results for COC(=O)C1CCCN(C(=O)C(Cc2ccc3c(c2)OCO3)NC(C)=O)C1 (stereo not drawn) ?
PLCb3 inh: inactive; KLK7 zymogen act: inactive; ADAM10 inh: inactive; ADAM17 inh: inactive; PLC-gamma1 inh: inactive

Results for CC1CCCCN1Cc1c(O)ccc2c(=O)c(-c3ccc(Cl)cc3)coc12 (stereo not drawn) ?
PLCb3 inh: inactive; KLK7 zymogen act: 17; ADAM10 inh: inactive; ADAM17 inh: inactive; PLC-gamma1 inh: inactive; proKLK7 act conf: 27; EDANS-DABCYL int: 26

How did O=S(=O)(Oc1ccc(C(=S)N2CCOCC2)cc1)c1ccc(Cl)cc1 do in these assays?
PLCb3 inh: inactive; KLK7 zymogen act: inactive; ADAM10 inh: inactive; ADAM17 inh: inactive; PLC-gamma1 inh: inactive

How did CC1CC(C)CN(C(=O)c2cc3c(=O)n4ccccc4nc3s2)C1 (stereo not drawn) do in these assays?
PLCb3 inh: inactive; KLK7 zymogen act: 14; ADAM10 inh: inactive; ADAM17 inh: inactive; PLC-gamma1 inh: inactive; proKLK7 act conf: 14; EDANS-DABCYL int: 12; EDANS interf: inactive

How did COc1ccc2oc3ccccc3c(=O)c2c1 do in these assays?
PLCb3 inh: inactive; KLK7 zymogen act: 25.3; ADAM10 inh: inactive; ADAM17 inh: inactive; PLC-gamma1 inh: inactive; proKLK7 act conf: 70.4; EDANS-DABCYL int: 62.5

Results for Cc1cccn2c(=O)c3cc(C(=O)NC4CCCCCC4)sc3nc12 ?
PLCb3 inh: inactive; KLK7 zymogen act: inactive; ADAM10 inh: inactive; ADAM17 inh: inactive; PLC-gamma1 inh: inactive

Results for CCN(CC)C(=O)[C@H]1C[C@H](CC(=O)NCCCOC)C(=O)N2CCc3c([nH]c4cc(-c5ccco5)ccc34)[C@]12C ?
PLCb3 inh: inactive; KLK7 zymogen act: 164; ADAM10 inh: inactive; ADAM17 inh: inactive; PLC-gamma1 inh: inactive; proKLK7 act conf: 166; EDANS-DABCYL int: 206

Results for CCCn1c(-c2cccs2)nc2nc3ccccc3nc21 ?
PLCb3 inh: inactive; KLK7 zymogen act: 41; ADAM10 inh: inactive; ADAM17 inh: inactive; PLC-gamma1 inh: inactive; proKLK7 act conf: inactive; EDANS-DABCYL int: inactive

How did O=C(Cn1nc(C(F)F)cc1C(F)F)NNC(=S)Nc1ccc(F)cc1 do in these assays?
PLCb3 inh: inactive; KLK7 zymogen act: inactive; ADAM10 inh: inactive; ADAM17 inh: inactive; PLC-gamma1 inh: inactive

Results for CCN(CC)C(=O)[C@H]1C[C@H](CC(=O)NC/C=C(\C)CCC=C(C)C)C(=O)N2CCc3c([nH]c4cc(-c5ccco5)ccc34)[C@]12C ?
PLCb3 inh: inactive; KLK7 zymogen act: 19; ADAM10 inh: inactive; ADAM17 inh: inactive; PLC-gamma1 inh: inactive; proKLK7 act conf: inactive; EDANS-DABCYL int: 12

Results for CCc1c(C2(O)CCCCC2)[nH]c2cnccc12 ?
PLCb3 inh: inactive; KLK7 zymogen act: 70; ADAM10 inh: inactive; ADAM17 inh: inactive; PLC-gamma1 inh: inactive; proKLK7 act conf: inactive; EDANS-DABCYL int: 16

What do the screens show for `Cc1nnc(SCCC#N)n(CCC#N)c1=O`?
PLCb3 inh: inactive; KLK7 zymogen act: inactive; ADAM10 inh: inactive; ADAM17 inh: inactive; PLC-gamma1 inh: inactive

What do the screens show for `CC[C@]12c3[nH]c4cc(-c5ccco5)ccc4c3CCN1C(=O)[C@@H](CC(=O)NCCCn1ccnc1)C[C@@H]2C(=O)N1CCN(C(=O)C2CC2)CC1`?
PLCb3 inh: inactive; KLK7 zymogen act: 69; ADAM10 inh: inactive; ADAM17 inh: inactive; PLC-gamma1 inh: inactive; proKLK7 act conf: 54; EDANS-DABCYL int: 53

What do the screens show for `COCCNS(=O)(=O)c1ccc2c(c1)C(=NO)c1cc(S(=O)(=O)NCCOC)ccc1-2`?
PLCb3 inh: inactive; KLK7 zymogen act: 14; ADAM10 inh: inactive; ADAM17 inh: inactive; PLC-gamma1 inh: inactive; proKLK7 act conf: inactive; EDANS-DABCYL int: inactive

What do the screens show for `CC(C)=CCn1c2ccc(NC(=O)Nc3ccc(N(C)C)cc3)cc2c(=O)n1C`?
PLCb3 inh: inactive; KLK7 zymogen act: 13.9; ADAM10 inh: inactive; ADAM17 inh: inactive; PLC-gamma1 inh: inactive; proKLK7 act conf: inactive; EDANS-DABCYL int: 6.5

How did COc1ccccc1-c1c(C)oc2c(CN3CCCC(C)C3)c(O)ccc2c1=O (stereo not drawn) do in these assays?
PLCb3 inh: inactive; KLK7 zymogen act: 45; ADAM10 inh: inactive; ADAM17 inh: inactive; PLC-gamma1 inh: inactive; proKLK7 act conf: 72; EDANS-DABCYL int: 69

How did COc1cc2c(cc1OC)C(C1C(=O)CC(C)CC1=O)N(C(=O)CCl)CC2 (stereo not drawn) do in these assays?
PLCb3 inh: inactive; KLK7 zymogen act: 213; ADAM10 inh: inactive; ADAM17 inh: inactive; PLC-gamma1 inh: inactive; proKLK7 act conf: inactive; EDANS-DABCYL int: 9.7

Compound activity: PubChem, The Scripps Research Institute Molecular Screening Center
